About 83,000 compounds went through this panel and 20% of them were active in at least one assay; those are over-represented in the sample as a whole.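 A percent growth of 40 corresponds to 60% growth inhibition; 0 means no net growth; -100 means all cells died. Active threshold: below 10.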 Active and inactive are the calls of the source.
What was measured:
Assay in all cases: NCI-60 one-dose screen, 48 h (100 = growth as untreated, 0 = no growth, -100 = all killed)
Settings in all cases: 10 µM unless noted
T-47D breast = tested on: T-47D breast
BT-549 breast = tested on: BT-549 breast
MDA-MB-435 melanoma = tested on: MDA-MB-435 melanoma
SW-620 colon = tested on: SW-620 colon
MCF7 breast = tested on: MCF7 breast
HCT-116 colon = tested on: HCT-116 colon
HCC-2998 colon = tested on: HCC-2998 colon
KM12 colon = tested on: KM12 colon

Measured: growth

COc1cc(NC(C)CCCN2C(=O)c3ccccc3C2=O)c2ncccc2c1OC (stereo not drawn)
inactive: T-47D breast 66.8% | BT-549 breast 91.2% | MDA-MB-435 melanoma 92.1% | SW-620 colon 84.7% | MCF7 breast 41.8% | HCT-116 colon 84.5% | HCC-2998 colon 124% | KM12 colon 80.2%

COc1ccc(C2=NN(C(=O)COc3ccc(Cl)cc3)C(O)(c3cc(F)c(Cl)cc3Cl)C2)cc1 (stereo not drawn)
inactive: T-47D breast 95.3% | BT-549 breast 115% | MDA-MB-435 melanoma 91.7% | SW-620 colon 100% | MCF7 breast 96.3% | HCT-116 colon 86.4% | HCC-2998 colon 104% | KM12 colon 89.1%

CC(=O)c1cc2c(N)c(C(=O)Nc3cccc(Cl)c3)sc2nc1C
inactive: T-47D breast 83.6% | BT-549 breast 75.5% | SW-620 colon 98.2% | MCF7 breast 74% | HCT-116 colon 102% | HCC-2998 colon 85.3% | KM12 colon 84.1%
active: MDA-MB-435 melanoma 2.38%

Nc1nc(Cl)cc(NCCCCNc2cc(Cl)nc(N)n2)n1
inactive: T-47D breast 108% | BT-549 breast 99.9% | MDA-MB-435 melanoma 124% | SW-620 colon 112% | MCF7 breast 109% | HCT-116 colon 102% | HCC-2998 colon 103% | KM12 colon 113%

CCCN1C(=O)CSC1=Nc1ccc2cc3ccc(N=C4SCC(=O)N4CCC)cc3nc2c1
inactive: T-47D breast 12.1% | BT-549 breast 41.7% | MDA-MB-435 melanoma 40.5% | SW-620 colon 70.3% | MCF7 breast 16.8% | HCT-116 colon 37% | HCC-2998 colon 64.2% | KM12 colon 36.7%

COc1ccc(Cn2cc3c(c2-c2cc(OC)c(OC)c(OC)c2)CCc2c(CO)noc2-3)cc1
active: BT-549 breast 0.154% | MDA-MB-435 melanoma -27.1% | HCT-116 colon 7.89%
inactive: T-47D breast 64.3% | SW-620 colon 21.4% | MCF7 breast 19.6% | HCC-2998 colon 26.5% | KM12 colon 16.5%

Cc1[nH]c2ccc(F)cc2c1CCNC(=O)C1CCN(C(=O)c2ccc(-c3ccccc3)cc2)CC1
inactive: BT-549 breast 40.8% | MDA-MB-435 melanoma 56.8% | SW-620 colon 69.3% | MCF7 breast 16.5% | HCT-116 colon 32.5% | HCC-2998 colon 57% | KM12 colon 43.3%
active: T-47D breast -32.2%

COc1ccc(-c2nn(-c3ccc(NC(=O)c4ccc(Cl)c(C(F)(F)F)c4)cc3)cc2-c2ccncc2)cc1Cl
inactive: T-47D breast 46.1% | BT-549 breast 40.5% | MDA-MB-435 melanoma 23.2% | SW-620 colon 16% | MCF7 breast 22.5% | HCT-116 colon 15.8% | KM12 colon 14.8%
active: HCC-2998 colon 9.69%

CCCCOc1c(N)cc(Cl)cc1C(=O)OCCN(CC)CC
inactive: T-47D breast 99.8% | BT-549 breast 76.5% | MDA-MB-435 melanoma 111% | SW-620 colon 99.2% | MCF7 breast 93.3% | HCT-116 colon 80.3% | HCC-2998 colon 109% | KM12 colon 104%

Clc1ccc2c(c1)nnn1c3ncccc3c(Br)c21
inactive: T-47D breast 60.7% | BT-549 breast 72.1% | MDA-MB-435 melanoma 95.2% | SW-620 colon 78.9% | MCF7 breast 64.2% | HCT-116 colon 68.4% | HCC-2998 colon 108% | KM12 colon 86.4%

COc1ccc(-c2nnc(SCC(=O)Nc3ccc(C(=O)/C=C/c4ccc(Cl)cc4)cc3)o2)cc1OC
inactive: T-47D breast 90.1% | BT-549 breast 57.3% | MDA-MB-435 melanoma 81.1% | SW-620 colon 101% | MCF7 breast 57.5% | HCT-116 colon 75.6% | HCC-2998 colon 96% | KM12 colon 97.9%

CCCCCCCC(=O)SCC/C=C/[C@@H]1CC(=O)NCc2nc(cs2)C2=N[C@@](C)(CS2)C(=O)N[C@@H](C(C)C)C(=O)N1
inactive: BT-549 breast 40.1% | SW-620 colon 26.9% | MCF7 breast 13.2%
active: T-47D breast -25.6% | MDA-MB-435 melanoma 6.04% | HCT-116 colon -30.3% | HCC-2998 colon -6.96% | KM12 colon 8.82%

Cc1ccc2nc(-c3ccc(-n4on4-c4ccc(/C=C/c5ccc(-n6on6-c6ccc(-c7nc8ccc(C)cc8s7)cc6)cc5S(=O)(=O)O)c(S(=O)(=O)O)c4)cc3)sc2c1
inactive: T-47D breast 95.5% | BT-549 breast 114% | MDA-MB-435 melanoma 110% | SW-620 colon 117% | MCF7 breast 110% | HCT-116 colon 103% | HCC-2998 colon 107% | KM12 colon 103%

Cc1cc(NCCN(C(C)C)C(C)C)nc(/N=C(\N)Nc2ccc(Cl)c(C(F)(F)F)c2)n1
active: T-47D breast -54.3% | BT-549 breast -64.6% | MDA-MB-435 melanoma -73.9% | SW-620 colon -89.7% | MCF7 breast -78.4% | HCT-116 colon -100% | HCC-2998 colon -96.7% | KM12 colon -92.6%

C=C1C(=O)O[C@H]2[C@H]1CC/C(COC(=O)c1ccc(Br)cc1)=C\CC[C@@]1(C)O[C@@H]21
active: T-47D breast -47% | BT-549 breast -8.16% | MDA-MB-435 melanoma -35.4% | SW-620 colon -47.5% | MCF7 breast -18.5% | HCT-116 colon -84.3%
inactive: HCC-2998 colon 87.3% | KM12 colon 56.2%

CCCC(C)(C)COC(=O)c1cccc(N)c1
inactive: T-47D breast 92% | BT-549 breast 79.9% | MDA-MB-435 melanoma 111% | SW-620 colon 104% | MCF7 breast 91.7% | HCT-116 colon 84.9% | HCC-2998 colon 96.9% | KM12 colon 106%

O=C1COc2ccccc2C(=O)N1CCCCN1CCCCC1
inactive: T-47D breast 51.3% | BT-549 breast 78.7% | MDA-MB-435 melanoma 104% | SW-620 colon 84.6% | MCF7 breast 79.6% | HCT-116 colon 57.8% | HCC-2998 colon 109% | KM12 colon 90.2%

O=C(O)c1ccc(-n2cc(/C=N/Nc3ccccc3F)c(-c3ccc(O)cc3)n2)cc1
inactive: T-47D breast 62.7% | BT-549 breast 80.3% | MDA-MB-435 melanoma 74.8% | SW-620 colon 61.8% | MCF7 breast 73.7% | HCT-116 colon 71.2% | HCC-2998 colon 86.4% | KM12 colon 57.9%

CC(C)CNCC(O)COc1ccc(C(C)(C)c2ccc(OCC(O)CNCC(C)C)cc2)cc1 (stereo not drawn)
inactive: BT-549 breast 69.4% | MCF7 breast 10.3% | KM12 colon 37.1%
active: T-47D breast -31.3% | MDA-MB-435 melanoma 7.56% | SW-620 colon 1.07% | HCT-116 colon 0.347% | HCC-2998 colon -24.5%

COc1cccc(C2CC(c3cc(OC)c(OC)c(OC)c3)=NN2)c1 (stereo not drawn)
inactive: T-47D breast 78.7% | BT-549 breast 93.6% | MDA-MB-435 melanoma 11.9% | SW-620 colon 51.7% | MCF7 breast 51.5% | HCT-116 colon 66.5% | HCC-2998 colon 83.2% | KM12 colon 54.7%

COc1ccc(-c2nnc(SCC(=O)Nc3ccc(C(=O)/C=C/c4ccc(OC)c(OC)c4)cc3)o2)cc1
inactive: T-47D breast 75% | BT-549 breast 113% | MDA-MB-435 melanoma 94.2% | SW-620 colon 92.7% | MCF7 breast 51.6% | HCT-116 colon 77.8% | HCC-2998 colon 102% | KM12 colon 84.5%

Cc1ccc(N(CC2=NCCN2)c2cccc(O)c2)cc1
inactive: T-47D breast 98.5% | BT-549 breast 89.7% | MDA-MB-435 melanoma 100% | SW-620 colon 102% | MCF7 breast 93.9% | HCT-116 colon 101% | HCC-2998 colon 103% | KM12 colon 104%

COc1ccc(-c2[nH]c3ccccc3c2/C=C(\C#N)S(=O)(=O)c2ccccc2)cc1
active: MDA-MB-435 melanoma -5.59% | MCF7 breast 6.42% | HCC-2998 colon -29.2% | KM12 colon 7.51%
inactive: T-47D breast 66.7% | BT-549 breast 80.5% | SW-620 colon 28.6% | HCT-116 colon 11%

COc1ccc(CCNC=O)cc1OC
inactive: T-47D breast 99.7% | BT-549 breast 96.1% | MDA-MB-435 melanoma 103% | SW-620 colon 93.4% | MCF7 breast 94.1% | HCT-116 colon 100% | HCC-2998 colon 104% | KM12 colon 102%

Cc1ccc(Cn2cc(COc3ccc4c5ccnc(C)c5n(CCCc5ccccc5)c4c3)nn2)cc1
inactive: T-47D breast 89.9% | BT-549 breast 90.1% | MDA-MB-435 melanoma 106% | SW-620 colon 89.5% | MCF7 breast 86.2% | HCT-116 colon 60% | HCC-2998 colon 102% | KM12 colon 97.9%

C[C@@H]1CC2C3C[C@H](F)C4=CC(=O)C=C[C@]4(C)[C@@]3(F)[C@@H](O)C[C@]2(C)[C@@]1(O)C(=O)CO (stereo partly drawn)
inactive: T-47D breast 100% | BT-549 breast 81.2% | MDA-MB-435 melanoma 93.3% | SW-620 colon 105% | MCF7 breast 93.9% | HCT-116 colon 101% | HCC-2998 colon 98.8% | KM12 colon 97.4%

CCN1CCN(Cc2ccc(NC(=O)Nc3cccc(-n4ccc5c(NC(=O)c6ccccc6)nccc54)c3)cc2C(F)(F)F)CC1
inactive: T-47D breast 74.7% | BT-549 breast 89.5% | SW-620 colon 86.6% | MCF7 breast 31.4% | HCT-116 colon 75.8% | HCC-2998 colon 102% | KM12 colon 53.1%
active: MDA-MB-435 melanoma 9.58%

O=C(c1ccccc1)[C@H]1[C@@H]2CCCN2[C@]2(C(=O)Nc3ccc(F)cc32)[C@]12C(=O)Nc1ccccc12
inactive: T-47D breast 65.6% | BT-549 breast 91.6% | MDA-MB-435 melanoma 92% | SW-620 colon 97.8% | MCF7 breast 82.5% | HCT-116 colon 76.5% | HCC-2998 colon 101% | KM12 colon 94.1%

COc1ccccc1S(=O)(=O)Nc1ccc2c3c(cc(-c4ccoc4)nc13)C(=O)N2C
inactive: T-47D breast 70.1% | BT-549 breast 78.7% | MDA-MB-435 melanoma 32.8% | SW-620 colon 71.3% | MCF7 breast 35.5% | HCT-116 colon 63% | HCC-2998 colon 74.7% | KM12 colon 58.1%

CCCCOc1c(N)cccc1C(=O)OCCN(CC)CC
inactive: T-47D breast 93.3% | BT-549 breast 93.6% | MDA-MB-435 melanoma 111% | SW-620 colon 102% | MCF7 breast 103% | HCT-116 colon 79.2% | HCC-2998 colon 90.2% | KM12 colon 102%

Cl[C@@H]1CCO[C@H](c2cc3ccccc3c3ccccc23)C1
inactive: T-47D breast 99.5% | BT-549 breast 87.4% | MDA-MB-435 melanoma 101% | SW-620 colon 95.4% | MCF7 breast 97.5% | HCT-116 colon 90.3% | HCC-2998 colon 94.8% | KM12 colon 100%
